# This is part of a sample that, as a whole, favours compounds with a hit. Of some 83,000 tested, about 20% had one in any assay.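 The test compound was applied at a single concentration to cells in 96-well plates for 48 hours, and percent growth was recorded.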 Values without a mark were called inactive. The source made the active and inactive calls. The calls were made as follows: active = growth percent below 10; inactive = the rest.
# Tested on: HL-60(TB) leukemia
# Assay: NCI-60 one-dose screen, 48 h (100 = growth as untreated, 0 = no growth, -100 = all killed)
# Conditions: 10 µM unless noted
row,SMILES,growth
1,NS(=O)(=O)c1ccc(-n2nc(C(=O)N/N=C\c3ccc(F)cc3)cc2-c2ccc(Br)cc2)cc1,71%
2,COCCCOc1cc(C[C@@H](C[C@H](N)[C@@H](O)C[C@H](C(=O)NCC(C)(C)C(N)=O)C(C)C)C(C)C)ccc1OC,111%
3,O=C(CCc1nnc2sc(-c3cc(O)c(O)c(O)c3)nn12)c1nc2ccccc2[nH]1,100%
4,CC1=CC(=NN=c2cc(C)n([O-])c(C)c2)C=C(C)[N+]1=O,37.6%
5,O=C1c2ccccc2OC=C(c2ccccc2)N1CCCCNc1ccc(S(=O)(=O)Nc2ncccn2)cc1,73.1%
6,CCCCN1c2nc3ccccc3cc2Sc2cc3ccccc3nc21,101%
7,O=[N+]([O-])/C(=C\c1ccco1)c1ccccc1Cl,81.6%
8,C=C1CC2(OC1=O)C(=O)N(CCCCCCCCCCCCN1C(=O)C3(CC(=C)C(=O)O3)c3ccccc31)c1ccccc12 (stereo not given),45.5%
9,C=C(C)[C@@H]1CC[C@]2(C(=O)N3CCN(C)CC3)CC[C@]3(C)[C@H](CC[C@@H]4[C@@]5(C)CC(CCCNC(C)=O)(CCCNC(C)=O)[C@H](OC(C)=O)C(C)(C)[C@@H]5CC[C@]43C)[C@@H]12,94%
10,CCC(=O)Oc1ccc(/C(=C(\C)c2ccccc2)c2ccc(OCCN3CCCCC3)cc2)cc1,68.2%
11,COc1ccc2c(c1)c(-c1cc(-c3cn(C)c4ccc(OC)cc34)on1)cn2C,101%
12,O=C(Cn1cc(COc2ncnc3c2cnn3-c2ccccc2)nn1)Nc1ccccn1,105%
13,COc1ccc(C(=O)c2sc3nc4c(c(C(F)(F)F)c3c2N)CN(C(C)=O)CC4)cc1OC,98.7%
14,Cc1cc(NC(=O)c2ccccc2)c(Cl)cc1N,54.7%
15,CC(CN1CCN(CCOCCO)CC1)CN1c2ccccc2Sc2ccc(Cl)cc21 (stereo not given),80.8%
16,COc1ccc(N=Nc2cc(OC)c(OC)c(OC)c2)cc1,42.4%
17,OCCN(CCO)C(=S)S,104%
18,CCN(CC)CCCCCCNc1cccc2cc(Br)cnc12,-51.7% (active)
19,COC1/C=C/OC2(C)Oc3c(C)c(O)c4c(O)c(c(C=NOC(c5ccccc5)c5ccccc5)c(O)c4c3C2=O)NC(=O)/C(C)=C/C=C/C(C)C(O)C(C)C(O)C(C)C(OC(C)=O)C1C (stereo not given),-13.8% (active)
20,O=C(Cn1c2ccccc2c2ccncc21)N/N=C/c1c[nH]c2ccccc12,74.5%
21,NC(N)=N/N=C/c1cccc(Br)c1,95.3%
22,COc1cc(-c2nn(-c3cccc(NC(=O)CCN4CCN(C)CC4)c3)cc2-c2ccncc2)ccc1Cl,-24.5% (active)
23,CCCc1cc(=O)n2c(C(=O)Nc3cccc(C(=O)OCC)c3)c(C(=O)Nc3ccc(F)cc3)sc2n1,73.6% [30 µM]
24,Nc1ccc(-c2csc(-n3[nH]c(=O)ccc3=O)n2)cc1,97.1%
25,COc1ccc2c(c1)C(c1c[nH]c3ccccc13)(c1c[nH]c3ccccc13)CCO2,41.2%
